Reference: the supplement of paper PMC12494721
Where a name gives a salt, the structure may show the parent alone. A number with no mark means an inactive call.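 Rule for the calls: for the amine columns active = adjusted P below 0.05 in both replicates with a change the same way and a mean fold change under 0.8 or over 1.25; inactive = the rest.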

test system: Klebsiella aerogenes DSM 30053; assay: fold change of Histamine concentration vs plate DMSO controls (fold change (ratio)); higher = more amine produced, active = hit call of the paper (significant change in both replicates, either direction); conditions: incubation time: 27 h, anaerobic, 37 °C
How it was run: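 In 80 µL wells, cultures of four gut bacterial strains in mGAM started at OD 0.1 before a 1:1 dilution and grew anaerobically at 37 °C for 27 h. Compounds were added to 20 µM final, except sweeteners at 50 µM final. After extraction of whole cultures with cold acetonitrile/methanol plus 0.1% formic acid and centrifugation, amines were measured by LC–triple-quadrupole MS in dynamic MRM mode against external calibration curves, with within-batch drift correction. Values give fold change over DMSO controls on the same plate, averaged across 2 biological replicates.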

SMILES | fold change of Histamine concentration
CC1CC(OC(=O)C(O)c2ccccc2)CC(C)(C)C1 (configuration not stated) [Cyclandelate] (20 µM) | 0.997
COc1ccc(C(=O)CC(=O)c2ccc(C(C)(C)C)cc2)cc1 [Avobenzone] (20 µM) | 1.01
Cc1nc2ccccc2n1Cc1ccc(Cl)cc1 [Chlormidazole] (20 µM) | 1.06
Cn1nnnc1SCC1=C(C(=O)O)N2C(=O)[C@@H](NC(=O)[C@H](O)c3ccccc3)[C@H]2SC1 [Cefamandole sodium salt] (20 µM) | 1.04
CCN1CCC[C@H]1CNC(=O)c1c(O)c(Cl)cc(Cl)c1OC [Raclopride] (20 µM) | 0.961
O=c1oc2ccccc2c(O)c1Cc1c(O)c2ccccc2oc1=O [Dicumarol] (20 µM) | 1
S=C([S-])NCCNC(=S)[S-].S=C([S-])NCCNC(=S)[S-].[Mn+2].[Zn+2] (20 µM) | 0.985
CC(NCCC(c1ccccc1)c1ccccc1)c1ccccc1 (configuration not stated) [Fendiline hydrochloride] (20 µM) | 1.06
Nc1ccc(S(=O)(=O)Nc2nccs2)cc1 [Sulfathiazole] (20 µM) | 1
CC(=O)/N=c1/sc(S(N)(=O)=O)nn1C [Methazolamide] (20 µM) | 0.962
Oc1ccccc1O [Catechol] (20 µM) | 1
COc1cc(C(=O)NS(=O)(=O)c2ccccc2C)ccc1Cc1cn(C)c2ccc(NC(=O)OC3CCCC3)cc12 [Zafirlukast] (20 µM) | 1.05
